From PubChem BioAssay (EPA / NIEHS)
Calls of active or inactive are those of the source. The calls were made as follows: active = hit-call score of the fitted dose curve at least 0.9, where 1 is the maximum; inactive = score below 0.9.

Molecular target: Nuclear respiratory factor 1 (Homo sapiens) (UniProt Q16656)
Sequence (Q16656 whole entry, looked up): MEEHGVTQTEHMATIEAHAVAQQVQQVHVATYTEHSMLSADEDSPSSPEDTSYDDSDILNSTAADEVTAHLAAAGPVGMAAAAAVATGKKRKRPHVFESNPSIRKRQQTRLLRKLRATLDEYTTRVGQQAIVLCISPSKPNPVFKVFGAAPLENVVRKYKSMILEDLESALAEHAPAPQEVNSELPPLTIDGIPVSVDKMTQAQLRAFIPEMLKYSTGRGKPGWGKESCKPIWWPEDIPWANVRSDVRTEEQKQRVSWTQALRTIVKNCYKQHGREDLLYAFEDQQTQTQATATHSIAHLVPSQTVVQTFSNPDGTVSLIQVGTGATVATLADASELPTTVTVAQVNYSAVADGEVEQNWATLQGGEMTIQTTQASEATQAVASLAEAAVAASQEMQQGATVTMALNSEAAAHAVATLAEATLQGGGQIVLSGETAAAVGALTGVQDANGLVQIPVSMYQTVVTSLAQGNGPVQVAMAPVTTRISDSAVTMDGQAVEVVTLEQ
Test: ATG_NRF1_CIS: Attagene CIS-FACTORIAL HepG2 Assay for human Nuclear Respiratory Factor 1 (NRF1) Orphan Gene (AID 2282987)
Details: HepG2 NRF1 cis-element reporter, Attagene multiplex; actives raise or lower the signal
In short: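 Using DMSO as baseline, gain- or loss-of-signal was fitted for reporter mRNA levels in HepG2 cells transiently transfected with cis-regulated reporter units. Samples were taken 24 h after dosing and read by RT-PCR with capillary electrophoresis.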
In the case of CCCCSCCCC, the outcome was “inactive”.
With CCCCC1(COC(=O)CCC(=O)O)C(=O)N(c2ccccc2)N(c2ccccc2)C1=O the outcome was “inactive”.
In the case of CC(C)(C)c1ccc(C(=O)O)cc1, the outcome was “inactive”.
With CC1CC(O)CC(C)(C)C1 (stereo not drawn) the outcome was “inactive”.
With CCCOC(=O)c1c(Cl)c(Cl)c(Cl)c(Cl)c1C(=O)OCCC the AC50 was 146 µM (active).
In the case of CC(C)CCOC(=O)c1ccccc1, the outcome was “inactive”.
For O=C(O)c1cccnc1C(=O)O, the outcome was “inactive”.
For CCC(C)c1cc([N+](=O)[O-])cc([N+](=O)[O-])c1OC(=O)OC(C)C (stereo not drawn), the AC50 was 143 µM (active).
In the case of Cc1cccc(Nc2ccccc2)c1, the outcome was “inactive”.
For CCOc1ccc(NC(=O)CC(C)O)cc1 (stereo not drawn), the outcome was “inactive”.
With CS(=O)(=O)OCCCCOS(C)(=O)=O the outcome was “inactive”.
In the case of CC1(C)O[C@@H]2[C@@H](CO[C@@]3(COS(N)(=O)=O)OC(C)(C)O[C@@H]23)O1, the outcome was “inactive”.
For CCC(=O)OCCOc1ccccc1, the outcome was “inactive”.
For C[N+](C)(C)CCCCCC[N+](C)(C)C, the outcome was “inactive”.
With COc1ccc(N=Nc2cc(C)c(N=Nc3ccc(S(=O)(=O)O)cc3)cc2OC)cc1 the AC50 was 71.8 µM (active).
With COC(=O)C=C(C)CCC=C(C)C the outcome was “inactive”.
With CC(=O)OCCCc1ccccc1 the outcome was “inactive”.
For CCCCOCC, the outcome was “inactive”.
In the case of OCC(O)c1ccccc1 (stereo not drawn), the outcome was “inactive”.
With CCCCC(CC)COC(C)=O (stereo not drawn) the outcome was “inactive”.
With CC(C)OCCO the outcome was “inactive”.
For COCCOC(=O)c1ccccc1C(=O)OCCOC, the outcome was “inactive”.
With Cc1ccc(OC(=O)c2ccccc2O)cc1 the outcome was “inactive”.
In the case of CCCCCCCCCC(=O)OC, the outcome was “inactive”.
For Cc1c(Cl)cccc1[N+](=O)[O-], the outcome was “inactive”.
For CCCCC(CC)(CO)CO, the outcome was “inactive”.
With Nc1ccc2c(O)cc(S(=O)(=O)O)cc2c1 the outcome was “inactive”.
For O=CCc1ccccc1, the outcome was “inactive”.
For CC(C)CCCCCCc1ccc(OCCOCCO)cc1, the outcome was “inactive”.
With C=C(C)C(=O)OCCOCCOCCOCCOC(=O)C(=C)C the outcome was “inactive”.
With [O-]n1ccccc1=S.[O-]n1ccccc1=S.[Zn+2] the outcome was “inactive”.
In the case of O=[N+]([O-])c1cccc(Cl)c1, the outcome was “inactive”.
With CC(=O)Nc1ccc(C(=O)CCl)cc1 the outcome was “inactive”.
For Cc1ccc(-c2ccccc2)cc1, the outcome was “inactive”.

System: not listed separately
Test: ATG_NFI_CIS: Attagene CIS-FACTORIAL HepG2 Assay for human Nuclear Factor I (NFI) (AID 2282989)
Details: HepG2 cis-regulatory reporter, NFI response element transcription; actives raise or lower the signal
In short: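 Endogenous TF activity in HepG2 cells transiently transfected with cis-element-driven multiplexed reporter units, read 24 h after dosing. Reporter mRNA quantified by RT-PCR, 6-FAM labelling, HpaI digestion and capillary electrophoresis; bidirectional fit versus DMSO.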
With CCCCSCCCC the outcome was “inactive”.
With CCCCC1(COC(=O)CCC(=O)O)C(=O)N(c2ccccc2)N(c2ccccc2)C1=O the outcome was “inactive”.
With Cc1occc(=O)c1OC(=O)C(C)C the outcome was “inactive”.
In the case of CC(C)(C)c1ccc(C(=O)O)cc1, the outcome was “inactive”.
With CC1CC(O)CC(C)(C)C1 (stereo not drawn) the outcome was “inactive”.
For CCCOC(=O)c1c(Cl)c(Cl)c(Cl)c(Cl)c1C(=O)OCCC, the AC50 was 156 µM (active).
With CC(C)CCOC(=O)c1ccccc1 the outcome was “inactive”.
In the case of O=C(O)c1cccnc1C(=O)O, the outcome was “inactive”.
For CCC(C)c1cc([N+](=O)[O-])cc([N+](=O)[O-])c1OC(=O)OC(C)C (stereo not drawn), the AC50 was 24.5 µM (active).
With Cc1cccc(Nc2ccccc2)c1 the outcome was “inactive”.
In the case of C=C[Si]1(C)O[Si](C)(C=C)O[Si](C)(C=C)O[Si](C)(C=C)O1 (stereo not drawn), the outcome was “inactive”.
For O=Cc1ccccc1S(=O)(=O)O, the outcome was “inactive”.
For Brc1ccc(Br)c(Br)c1, the outcome was “inactive”.
With CCOc1ccc(NC(=O)CC(C)O)cc1 (stereo not drawn) the outcome was “inactive”.
For CS(=O)(=O)OCCCCOS(C)(=O)=O, the outcome was “inactive”.
For OC[C@H]1O[C@@H]2O[C@H]3[C@H](O)[C@@H](O)[C@@H](O[C@H]4[C@H](O)[C@@H](O)[C@@H](O[C@H]5[C@H](O)[C@@H](O)[C@@H](O[C@H]6[C@H](O)[C@@H](O)[C@@H](O[C@H]7[C@H](O)[C@@H](O)[C@@H](O[C@H]8[C@H](O)[C@@H](O)[C@@H](O[C@H]9[C@H](O)[C@@H](O)[C@@H](O[C@H]1[C@H](O)[C@H]2O)O[C@@H]9CO)O[C@@H]8CO)O[C@@H]7CO)O[C@@H]6CO)O[C@@H]5CO)O[C@@H]4CO)O[C@@H]3CO, the outcome was “inactive”.
In the case of CC1(C)O[C@@H]2[C@@H](CO[C@@]3(COS(N)(=O)=O)OC(C)(C)O[C@@H]23)O1, the outcome was “inactive”.
For CCC(=O)OCCOc1ccccc1, the outcome was “inactive”.
In the case of C[N+](C)(C)CCCCCC[N+](C)(C)C, the outcome was “inactive”.
With COc1ccc(N=Nc2cc(C)c(N=Nc3ccc(S(=O)(=O)O)cc3)cc2OC)cc1 the AC50 was 149 µM (active).
For COC(=O)C=C(C)CCC=C(C)C, the outcome was “inactive”.
For CC(=O)OCCCc1ccccc1, the outcome was “inactive”.
In the case of CCCCOCC, the outcome was “inactive”.
In the case of OCC(O)c1ccccc1 (stereo not drawn), the outcome was “inactive”.
For CCCCC(CC)COC(C)=O (stereo not drawn), the outcome was “inactive”.
With CC(C)OCCO the outcome was “inactive”.
In the case of COCCOC(=O)c1ccccc1C(=O)OCCOC, the outcome was “inactive”.
In the case of Cc1ccc(OC(=O)c2ccccc2O)cc1, the outcome was “inactive”.
With CCCCCCCCCC(=O)OC the outcome was “inactive”.
For Cc1c(Cl)cccc1[N+](=O)[O-], the outcome was “inactive”.
In the case of CCCCC(CC)(CO)CO, the outcome was “inactive”.
With Nc1ccc2c(O)cc(S(=O)(=O)O)cc2c1 the outcome was “inactive”.
With O=CCc1ccccc1 the outcome was “inactive”.
With CC(C)CCCCCCc1ccc(OCCOCCO)cc1 the outcome was “inactive”.
For C=C(C)C(=O)OCCOCCOCCOCCOC(=O)C(=C)C, the outcome was “inactive”.
In the case of [O-]n1ccccc1=S.[O-]n1ccccc1=S.[Zn+2], the outcome was “inactive”.
For O=[N+]([O-])c1cccc(Cl)c1, the outcome was “inactive”.
For CC(=O)Nc1ccc(C(=O)CCl)cc1, the AC50 was 8.18 µM (active).
For Cc1ccc(-c2ccccc2)cc1, the outcome was “inactive”.
